Assay [1] can be described thus: qHTS assay to identify small molecule agonists of the androgen receptor (AR) signaling pathway in the presence of an antagonist - cell viability counter screen (AID 1259379).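 Also: MDA-kb2 human breast cancer cells carrying an MMTV luciferase reporter; series mostly up to about 92 µM; nearly all actives have a fitted effect of over 25% in size.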 The procedure, abridged:
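MDA-kb2 cells (MMTV-luciferase, AR/GR), 3,000/well, 5 h attachment, then 3.0 µM nilutamide (final) and compounds at 15 concentrations. Viability by CellTiter-Fluor fluorescence after 16 h at 37 °C, 0% CO2, in the reporter wells.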

Assay [2] in a line: qHTS assay to identify small molecule agonists of the estrogen receptor beta (ER-beta) signaling pathway - cell viability counter screen (AID 1259380). Also: nearly all actives have a fitted effect of over 30% in size. Also: potency is read from the fitted curve at half-maximal effect. The procedure, abridged:
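ER-beta-UAS-bla HEK293T cells in medium with 2% charcoal-stripped FBS, pre-incubated 6 hr, then treated 16 hr at 37C. Cytotoxicity read in the same wells by CellTiter-Glo luminescence after 30 min at room temperature.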

Assay [3] has as its target Estrogen receptor (Homo sapiens) (UniProt P03372). Kind of assay: qHTS assay to identify small molecule agonists of the estrogen receptor alpha (ER-alpha) signaling pathway in the presence of an antagonist (AID 1259383; calls by dose curve; also: top concentration of the series differs between compounds; nearly all actives have a fitted effect of over 15% in size). The procedure, abridged:
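VM7Luc4E2 cells express endogenous full-length ER-alpha with an ERE-luciferase reporter and were hormone-deprived for 5 days. Compounds at 15 concentrations were added with 10.0nM ICI-182,780 for 22hr at 37C. Luminescence was read with ONE-Glo.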

Assay [4] in a line: qHTS assay to identify small molecule agonists or antagonists of the thyroid stimulating hormone receptor (TSHR) signaling pathway - wild type cell line counter screen (AID 1259384; calls by dose curve). An outline of the steps: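 Counter screen in untransfected Hek293: compounds (15-point titration, triplicate) plus phosphodiesterase inhibitor Ro20-1724 added after 18 h plating; 30 min RT. Intracellular cAMP via competitive d2/cryptate immunoassay, 1 h incubation.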

Assay [5] addresses Thyrotropin receptor (Homo sapiens) (UniProt P16473). The assay can be described thus: qHTS assay to identify small molecule antagonists of the thyroid stimulating hormone receptor (TSHR) signaling pathway (AID 1259385; calls by dose curve; also: nearly all actives have a fitted effect of over 20% in size). An outline of the steps:
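Antagonist mode: compound-treated TSHR-expressing HEK293 cells were stimulated with 1.5 ng/mL TSH (final) in presence of Ro20-1724 for 30 min at RT. HTRF cAMP detection after 1 h; each compound tested at 15 concentrations, triplicate.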

A short description of assay [6]: qHTS assay to identify small molecule agonists of the estrogen receptor alpha (ER-alpha) signaling pathway in the presence of an antagonist - cell viability counter screen (AID 1259386).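 Also: series mostly up to about 92 µM; cells exposed to compounds for 22 h at 37 °C before the viability read; nearly all actives have a fitted effect of over 30% in size.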 An outline of the steps: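 Cell viability in VM7Luc4E2 cells (endogenous full-length ER-alpha) measured by CellTiter-Fluor fluorescence in the same wells as the luciferase screen. Cells pre-cultured 5 days in charcoal-stripped serum, then treated 22 h with compounds at 15 concentrations plus 10.0nM ICI-182,780.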

Assay [7] deals with Progesterone receptor (Homo sapiens) (UniProt P06401). The assay can be described thus: qHTS assay to identify small molecule agonists of the progesterone receptor (PR) signaling pathway (AID 1346784; calls by dose curve; also: nearly all actives have a fitted effect of over 30% in size). The procedure, abridged:
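Beta-lactamase reporter read-out: after 16 hr compound treatment at 37C and a further 2 hr at room temperature with LiveBLAzer B/G FRET substrate, fluorescence was measured in PR-UAS-bla HEK 293T cells grown in 2% charcoal-stripped serum.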

The target is the same in assay [8]. Kind of assay: qHTS assay to identify small molecule antagonists of the progesterone receptor (PR) signaling pathway (AID 1346795; active = well fitted inhibition curve with a large enough effect in the signal ratio in the repeat runs, not every such curve was filed as active; the % refers to the signal ratio). The procedure, abridged:
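Read-out is fluorescence from the LiveBLAzer B/G FRET substrate, cleaved by a UAS-controlled beta-lactamase in PR-UAS-bla HEK293T cells after 16 hr exposure to compound plus 1 nM promegestone (final), followed by 2 hr at room temperature.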

Assay [9] in a line: qHTS assay to identify small molecule antagonists of the progesterone receptor (PR) signaling pathway - cell viability counter screen (AID 1346798). Also: series mostly up to about 92 µM; nearly all actives have a fitted effect of over 50% in size. An outline of the steps: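 HEK293T PR-UAS-bla, 2% charcoal-stripped FBS; 4 hr pre-plate; cpd + R5020, 16 h 37C; LiveBLAzer read first; then CellTiter-Glo 30 min RT, luminescence.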
Assay [10] in a line: qHTS assay to identify small molecule agonists of the progesterone receptor (PR) signaling pathway - cell viability counter screen (AID 1346799; calls by dose curve; also: nearly all actives have a fitted effect of over 45% in size; also: potency is read from the fitted curve at half-maximal effect). The procedure, abridged:
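Luminescence from CellTiter-Glo, added after the beta-lactamase FRET read in the same wells, gave cytotoxicity in PR-UAS-bla HEK293T cells treated with compounds for 16 hr at 37C.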

Assay [11] can be described thus: qHTS assay to identify small molecule antagonists of the TGF-beta/Smad signaling pathway - cell viability counter screen (AID 1346824). Also: nearly all actives have a fitted effect of over 50% in size. The procedure, abridged:
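Cytotoxicity counter-screen run in the same wells as the beta-lactamase Smad reporter read: CellTiter-Glo luminescence after 30 min at room temperature. HEK 293T SBE-bla cells had 5 hr compound exposure at 37 C with TGF-beta1 (0.25 ng/mL stock).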

A short description of assay [12]: qHTS assay to identify small molecule agonists of the TGF-beta/Smad signaling pathway - cell viability counter screen (AID 1346829). Also: top concentration of the series differs between compounds; nearly all actives have a fitted effect of over 45% in size. The procedure, abridged:
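SBE-bla HEK 293T cells plated overnight, compound exposure 5 hr at 37 C. Viability read in the same wells by CellTiter-Glo luminescence after 30 min at room temperature, following the beta-lactamase read.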

Assay [13] is described as follows: qHTS assay to identify small molecule agonists of the TGF-beta/Smad signaling pathway (AID 1346859; active = well fitted activation curve with a large enough effect in the signal ratio in the repeat runs, not every such curve was filed as active; the % refers to the signal ratio; also: potency is read from the fitted curve at half-maximal effect; as to activation: series mostly up to about 77 µM). An outline of the steps:
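SBE-bla HEK 293T, 4,000 cells/well, plated o/n; cpd in DMSO, 5 hr, 37 C/5% CO2; B/G FRET substrate 2 hr RT; ex 405, em 460/530 nm.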

Assay [14] concerns the target Thyrotropin-releasing hormone receptor (Homo sapiens) (UniProt P34981). Kind of assay: qHTS assay to identify small molecule antagonists of the thyrotropin-releasing hormone receptor (TRHR) signaling pathway (AID 1346877; active = well fitted inhibition curve with a large enough effect in the repeat runs, not every such curve was filed as active; also: series mostly up to about 51 µM). The procedure, abridged: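 TRHR-expressing HEK293 cells loaded with calcium dye for 2 h at 37 C; compounds pre-incubated 5 min at room temperature before TRH challenge at 1 nM final. Intracellular calcium fluorescence read kinetically for 3 min; 15 concentrations in triplicate.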

The target is the same in assay [15]. The assay can be described thus: qHTS assay to identify small molecule agonists of the thyrotropin-releasing hormone receptor (TRHR) signaling pathway (AID 1346891; calls by dose curve; also: series mostly up to about 58 µM). The procedure, abridged: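 Intracellular calcium rise, read as fluorescence every second for 3 min, served as the agonist signal in dye-loaded HEK293 cells expressing TRHR; each compound ran at 15 concentrations in triplicate.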

Assay [16] can be described thus: Human pregnane X receptor (PXR) small molecule agonists, qHTS cell viability counter screen (AID 1346977). Also: nearly all actives have a fitted effect of over 50% in size. An outline of the steps:
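PXR-Luc HepG2, 2,000 cells/well, 5% charcoal-stripped FBS; 5hr settle; cpd 24hr, 37C/5% CO2; CellTiter-Fluor at 23hr, read 1hr later (fluorescence).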

Assay [17] can be described thus: Caspase-3/7 induction in HepG2 cells by small molecules, qHTS assay (AID 1346978). Also: nearly all actives have a fitted effect of over 15% in size. The procedure, abridged: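 Caspase-3/7 induction was measured by Caspase-Glo 3/7 luminescence (30 min, room temperature) after a 17 hr compound exposure of wild-type HepG2 cells seeded at 2,000 per well and pre-incubated 5 hr.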
The nature of assay [18]: Caspase-3/7 induction in CHO-K1 cells by small molecules, qHTS cell viability counter screen (AID 1346979). Also: nearly all actives have a fitted effect of over 35% in size. Also: potency is read from the fitted curve at half-maximal effect. An outline of the steps:
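Cells (CHO-K1, wild type) are plated at 1,500 per well and incubated 5hr. Test compounds in DMSO are then pinned in, followed by 16hr at 37C and 5% CO2. Viability is read by CellTiter-Fluor fluorescence after 1hr.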

Assay [19] is described as follows: qHTS assay to identify small molecule antagonists of the estrogen receptor beta (ER-beta) signaling pathway - cell viability counter screen (AID 1259382).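 Also: HEK293T cells carrying ER-beta-UAS-bla reporter stimulated with estradiol; series mostly up to about 92 µM; nearly all actives have a fitted effect of over 55% in size.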 An outline of the steps:
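ER-beta-UAS-bla HEK293T cells in 2% charcoal-stripped FBS medium, treated with compound plus 1 nM 17-beta-estradiol for 16 h at 37C. Viability read by CellTiter-Glo luminescence after 30 min at room temperature in the same wells.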

Several values for one entry are separate records, joined by “and”; a condition that tells them apart may be missing. Equal values may be shown once. Records with an inconclusive call do not appear. Some compounds were tested as several samples or in several runs, with calls that do not always agree. Activity calls are given as the source filed them. Unless noted, calls follow the shape of the dose curve; as a rule, active = well fitted curve in the direction sought with a large enough effect in the repeat runs; inconclusive = weak or mixed curves; inactive = no such curve, though single readings can be large; an effect the other way counts as inactive or inconclusive.

Chain of Thyrotropin-releasing hormone receptor (Homo sapiens) (P34981 whole entry, looked up): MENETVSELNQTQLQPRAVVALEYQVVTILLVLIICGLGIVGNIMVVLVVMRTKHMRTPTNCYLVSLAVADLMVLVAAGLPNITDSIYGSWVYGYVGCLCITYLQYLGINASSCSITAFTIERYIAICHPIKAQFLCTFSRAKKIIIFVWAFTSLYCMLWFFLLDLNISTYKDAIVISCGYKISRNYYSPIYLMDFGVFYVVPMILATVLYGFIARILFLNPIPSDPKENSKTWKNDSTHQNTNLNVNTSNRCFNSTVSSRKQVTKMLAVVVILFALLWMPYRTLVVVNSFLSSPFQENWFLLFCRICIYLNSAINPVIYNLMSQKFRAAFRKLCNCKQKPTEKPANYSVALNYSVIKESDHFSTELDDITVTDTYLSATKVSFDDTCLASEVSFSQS
Chain of Estrogen receptor (Homo sapiens) (P03372 whole entry, looked up): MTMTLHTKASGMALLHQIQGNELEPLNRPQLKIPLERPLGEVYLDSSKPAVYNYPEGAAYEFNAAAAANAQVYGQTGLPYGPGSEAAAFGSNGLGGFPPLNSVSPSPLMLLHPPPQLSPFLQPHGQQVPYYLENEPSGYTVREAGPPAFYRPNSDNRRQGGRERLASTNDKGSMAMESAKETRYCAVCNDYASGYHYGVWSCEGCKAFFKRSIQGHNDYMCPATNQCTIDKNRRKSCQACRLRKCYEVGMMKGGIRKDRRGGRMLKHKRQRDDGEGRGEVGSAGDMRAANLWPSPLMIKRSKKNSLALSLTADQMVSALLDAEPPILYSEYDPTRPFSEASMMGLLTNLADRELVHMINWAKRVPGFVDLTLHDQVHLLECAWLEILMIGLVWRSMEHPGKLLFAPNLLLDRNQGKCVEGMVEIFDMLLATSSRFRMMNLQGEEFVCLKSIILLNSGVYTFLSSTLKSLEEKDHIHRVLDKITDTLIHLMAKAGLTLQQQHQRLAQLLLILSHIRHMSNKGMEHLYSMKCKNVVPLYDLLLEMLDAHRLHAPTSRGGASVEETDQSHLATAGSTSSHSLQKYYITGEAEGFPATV
Chain of Progesterone receptor (Homo sapiens) (P06401 whole entry, looked up): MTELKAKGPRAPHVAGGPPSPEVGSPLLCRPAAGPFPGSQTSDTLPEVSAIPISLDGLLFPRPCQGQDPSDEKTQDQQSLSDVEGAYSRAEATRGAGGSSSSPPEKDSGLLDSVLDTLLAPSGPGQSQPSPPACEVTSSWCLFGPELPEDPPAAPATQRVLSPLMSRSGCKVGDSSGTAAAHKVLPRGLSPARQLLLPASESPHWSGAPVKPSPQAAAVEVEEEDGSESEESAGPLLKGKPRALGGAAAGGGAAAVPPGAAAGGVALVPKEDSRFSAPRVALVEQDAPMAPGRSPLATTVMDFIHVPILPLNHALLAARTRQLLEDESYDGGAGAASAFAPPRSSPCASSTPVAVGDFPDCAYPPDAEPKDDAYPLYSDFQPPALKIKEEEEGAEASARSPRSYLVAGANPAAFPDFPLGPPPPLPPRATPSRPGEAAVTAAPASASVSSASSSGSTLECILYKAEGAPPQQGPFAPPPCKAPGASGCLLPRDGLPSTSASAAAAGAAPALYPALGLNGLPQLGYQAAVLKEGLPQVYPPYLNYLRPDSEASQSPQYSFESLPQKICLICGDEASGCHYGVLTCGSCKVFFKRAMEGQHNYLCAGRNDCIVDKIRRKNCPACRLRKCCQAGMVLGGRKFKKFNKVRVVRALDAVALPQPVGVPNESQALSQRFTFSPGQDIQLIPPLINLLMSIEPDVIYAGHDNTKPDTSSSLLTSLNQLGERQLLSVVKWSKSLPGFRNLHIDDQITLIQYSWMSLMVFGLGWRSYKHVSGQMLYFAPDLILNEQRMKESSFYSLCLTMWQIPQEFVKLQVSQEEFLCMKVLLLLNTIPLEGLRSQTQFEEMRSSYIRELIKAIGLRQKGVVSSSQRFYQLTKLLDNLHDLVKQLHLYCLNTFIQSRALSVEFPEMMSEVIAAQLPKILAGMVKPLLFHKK
Chain of Thyrotropin receptor (Homo sapiens) (P16473 whole entry, looked up): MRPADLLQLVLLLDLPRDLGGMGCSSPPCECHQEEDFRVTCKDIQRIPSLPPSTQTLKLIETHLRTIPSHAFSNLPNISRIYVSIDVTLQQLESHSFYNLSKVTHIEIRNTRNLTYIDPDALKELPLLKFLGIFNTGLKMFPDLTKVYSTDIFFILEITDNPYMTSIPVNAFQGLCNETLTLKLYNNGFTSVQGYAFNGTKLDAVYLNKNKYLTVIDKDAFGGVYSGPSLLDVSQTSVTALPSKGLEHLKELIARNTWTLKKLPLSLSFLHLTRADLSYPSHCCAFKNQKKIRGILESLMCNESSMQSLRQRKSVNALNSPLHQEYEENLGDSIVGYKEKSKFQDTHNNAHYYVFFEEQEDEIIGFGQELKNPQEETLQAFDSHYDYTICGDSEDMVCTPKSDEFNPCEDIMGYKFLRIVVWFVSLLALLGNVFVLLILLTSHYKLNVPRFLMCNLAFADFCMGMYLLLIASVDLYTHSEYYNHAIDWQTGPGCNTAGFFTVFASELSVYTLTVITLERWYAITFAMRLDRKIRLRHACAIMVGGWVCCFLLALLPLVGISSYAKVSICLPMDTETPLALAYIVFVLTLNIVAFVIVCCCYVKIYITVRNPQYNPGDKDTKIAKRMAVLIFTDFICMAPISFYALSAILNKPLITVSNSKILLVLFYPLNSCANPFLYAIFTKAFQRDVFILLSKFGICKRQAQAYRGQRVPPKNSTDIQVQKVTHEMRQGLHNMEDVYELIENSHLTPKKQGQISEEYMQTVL

As for `COCC(=O)N(c1c(C)cccc1C)C(C)C(=O)OC` (configuration not stated), the Potency result in [1], in assay [2], in assay [3], in assay [4], in [5] and in assay [6] was “inactive” each time. The Potency entry in [7], in assay [8], in assay [9], in assay [10], in assay [11] and in [12] was “inactive” throughout. The Potency entry in assay [13], in assay [14], in assay [15], in [16], in assay [17] and in assay [18] was “inactive” throughout.
Turning to `C[N+](C)(C)Cc1ccccc1`, the Potency entry in assay [1], in [2], in assay [19], in assay [3], in [4] and in [5] was “inactive” each time. The Potency result in assay [6], in assay [7], in assay [8], in [9], in [10] and in [11] was “inactive” throughout. The Potency entry in assay [12], in [16], in assay [17] and in assay [18] was “inactive” throughout. Also, the Potency in assay [13] is 48.7 µM (active) and inactive.
As to `CCCC[n+]1ccccc1C`, the Potency result in [1], in assay [2], in assay [19], in assay [7], in assay [8] and in [9] was “inactive” in each case. The Potency entry in [10], in assay [11], in [12], in assay [13], in assay [16] and in assay [17] was “inactive” throughout. Besides, the Potency result in [18] was “inactive”.
With `CCNc1nc(Cl)nc(NCC)n1`, the Potency result in [1], in assay [2], in assay [3], in assay [4], in assay [5] and in assay [6] was “inactive” each time. In addition, the Potency entry in assay [7], in assay [8], in [9], in assay [10], in assay [11] and in assay [12] was “inactive” each time. For the same molecule, the Potency entry in assay [13], in assay [14], in [15], in assay [16], in assay [17] and in assay [18] was “inactive” each time.
With `C[C@]12CCC(=O)C=C1CC[C@@H]1[C@@H]2CC[C@]2(C)C(=O)CC[C@@H]12`, the Potency entry in assay [1], in assay [3], in [4], in [5], in assay [6] and in assay [7] was “inactive” throughout. Besides, the Potency entry in assay [11], in assay [12], in assay [13], in [14], in [15] and in [16] was “inactive” in each case. For the same molecule, the Potency entry in assay [17] was “inactive”. Besides, the Potency in assay [2] is 53.5 µM (active) and 54.5 µM (active); in assay [10], “inactive and 61.1 µM (active)”; in assay [18] it was 23.9 µM (active) and inactive.
On to `CCCC[n+]1ccccc1`, for which the Potency result in assay [1], in [2], in assay [19], in assay [4], in [5] and in [7] was “inactive” throughout. In addition, the Potency entry in [8], in assay [9], in assay [10], in assay [11], in [12] and in assay [13] was “inactive” throughout. The Potency entry in assay [16], in assay [17] and in [18] was “inactive” in each case.

For the origin of these results see PubChem BioAssay (Tox21).
